Data taken from PubChem BioAssay AID770 (SRMLSC, 2007).
Screen size: about 3,300 compounds; fewer than 10 were called active.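 The calls were made as follows: active = growth inhibition above 90% in viable cell count at a single dose; inactive = growth inhibition below 90%.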 A selection follows.

Assay: HT29 colon tumor cell growth inhibition, primary screen, imaging, high content imaging, 24 h, CellTiter-Glo (AID 770);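 as to condensed nuclei: share of cells whose nuclear area falls below control median minus 1.5 SD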
Conditions: HT29 cell number by imaging, at 10 µM, stronger effect = higher value; for condensed nuclei: measured here: percent cells with condensed nuclei
[1] = measured here: ATP CellTiter-Glo viability

Compound | growth inhibition | growth inhibition [1] [%] | condensed nuclei [%]
CC1(C)Cc2c(sc3c2C2=NCCN2C=N3)CS1 | 8.06% (inactive) | 0.86 | 5.47
COc1ccc(-n2ccc(=O)c3c2CCCC3=O)cc1 | -18.6% (inactive) | 1.93 | 3.07
Cc1ccc(NC(=O)Cn2nc(C)c3ccccc3c2=O)cc1 | -20% (inactive) | -4.94 | 3.28
O=C1CC(C(=O)O)c2ccccc2N1 (stereo not given) | 10.3% (inactive) | 0.11 | 2.67
OCCN1CCN(CCCN2c3ccccc3Sc3ccc(Cl)cc32)CC1 | 95.8% (active) | 77.7 | 11.7
Cc1c(/C(O)=C2\C(=O)C(=O)N(CCN(C)C)C2c2cccnc2)cnn1-c1ccccc1 (stereo not given) | 65.4% (inactive) | 24.8 | 7.5
COc1cccc(NC(=O)c2cc(C(=O)Nc3cccc(OC)c3)n(C)n2)c1 | -5.68% (inactive) | 22.7 | 6.71
CCN(CC)C(=O)COn1c(SCC(=O)N(CC)CC)nc2ccccc2c1=O | 28.8% (inactive) | -9.22 | 5.68
COC(=O)CSc1nc(C)c(C(C)=O)cc1C#N | 14.2% (inactive) | -9.13 | 4.87
CSc1nc(N2CCCC2)c2c(c1C#N)CC(C)(C)OC2 | -22.4% (inactive) | -13.8 | 2.73
CN(C)CCCN(CCCNC(=O)/C=N/O)Cc1ccccc1 | -11.9% (inactive) | -9.76 | 2.84
COC(=O)c1cc(Br)c(=O)n(Cc2cccnc2)c1 | 6.29% (inactive) | -14.1 | 1.99
Cn1c(=O)c2c(nc(Br)n2CCSc2ncccn2)n(C)c1=O | 17.9% (inactive) | 6.9 | 1.48
CC1(C)CC(=O)C2=C(C1)N(Cc1ccco1)C(=O)C2(O)C(F)(F)F (stereo not given) | 11% (inactive) | -21.1 | 2.44
CN(C)CCCN1c2ccccc2Sc2ccc(Cl)cc21 | 37.5% (inactive) | 25.5 | 5.79
Cc1ccc(N2C(=O)CC(Cn3nc(C)cc3C)C2=O)cc1 (stereo not given) | 5.93% (inactive) | -3.3 | 4
CCN(CC)c1ccc2cc(C(=O)Nc3ccccn3)c(=O)oc2c1 | 6.44% (inactive) | -4.18 | 2.75
CNC(=O)CC(C(=O)O)c1ccc(OC(C)C)cc1 (stereo not given) | 14% (inactive) | 5.18 | 2.97
N#CC(C(=O)NC1CC1)c1nc2ccccc2nc1N1CCN(C/C=C/c2ccccc2)CC1 (stereo not given) | -33.2% (inactive) | -7.38 | 1.95
CCCCCCSC1=C(C#N)C(c2ccccc2)CC(=O)N1 (stereo not given) | -14.4% (inactive) | -7.19 | 3.36
COC(=O)c1ccc(C2/C(=C(/O)c3ccc(OC)cc3)C(=O)C(=O)N2Cc2ccco2)cc1 (stereo not given) | 26.5% (inactive) | -0.21 | 4.2
COc1ccc(C2C(C(C)=O)=C(O)C(=O)N2c2nccs2)cc1OC (stereo not given) | 6.29% (inactive) | -2.95 | 3.31
COc1ccc(/C(O)=C2/C(=O)C(=O)N(c3ncccn3)C2c2ccc(OC)c(OC)c2)cc1 (stereo not given) | 59.3% (inactive) | 10.6 | 4.07
CC1(C)Cc2c(c(-c3ccccc3Cl)[nH]c(=O)c2C#N)CO1 | -42.2% (inactive) | -17.5 | 1.85
CC(=O)N1CC=C2C(C#N)=C(N)C(C#N)(C#N)[C@H](c3ccoc3)[C@H]2C1 | 6.78% (inactive) | -12.8 | 3.16

Compound | growth inhibition | growth inhibition [1] [%] | condensed nuclei [%]
C=CCN=C(C)C1=C(O)CCC1=O | -21.7% (inactive) | -5.99 | 1.55
O=C1C2ON(c3ccccc3)C(c3cccnc3)C2C(=O)N1Cc1ccccc1 (stereo not given) | 13.7% (inactive) | -16.2 | 2.97
CN1CC(=O)Nc2ccc(F)cc2C1=O | 2.67% (inactive) | -9.28 | 13.9
COc1cccc2c1C(=O)c1c(O)c3c(c(O)c1C2=O)C[C@@](O)(C(=O)CO)C[C@@H]3O[C@H]1C[C@H](N)[C@H](O)[C@H](C)O1 | 84.2% (inactive) | 0 | 0
CCCCOc1ccc(CN(C)c2ncnc(N)n2)cc1 | 56% (inactive) | 22.5 | 6.77
CCOc1cc(C2Nc3ccccc3C(=O)N2c2ccccc2OC)ccc1O (stereo not given) | 1.14% (inactive) | -2.4 | 1.12
COc1ccc(C2Nc3ccccc3C(=O)N2Cc2ccco2)cc1CN1C(=O)c2ccccc2C1=O (stereo not given) | -35.2% (inactive) | -9.9 | 3.89
CCOc1ccc(/C(O)=C2/C(=O)C(=O)N(CCN(CC)CC)C2c2ccco2)cc1 (stereo not given) | -44.4% (inactive) | -11.1 | 3.46
COc1ccc(CNC(=O)[C@H](C)NC(=O)C2CCN(S(=O)(=O)c3ccc(C)cc3)CC2)cc1 | -1% (inactive) | -14.3 | 4.4
COc1ccc(S(=O)(=O)N2CCC(N3CCCCC3)CC2)cc1 | -21.4% (inactive) | 3.08 | 2.89
Oc1oc(-c2ccccc2)nc1C=NCc1ccncc1 | 2.2% (inactive) | -2.06 | 3.2
CCOC(=O)c1ccc(-n2c(=O)[nH]c3ccccc3c2=O)cc1 | -28.4% (inactive) | -4.1 | 4.94
CN1C(=O)c2ccc(N(C)C)cc2C1=O | -24.1% (inactive) | -7.32 | 1.05
CCOC(=O)N1CCN(c2ncnc3c2cnn3-c2ccc(OC)cc2)CC1 | 17% (inactive) | 5.78 | 3.96
CCCc1nc2n[nH]c(N)c2c2c1CCCC2 | 3.73% (inactive) | 6.01 | 3.31
COCc1[nH]nc2c1C(c1ccccc1OC)C(C#N)=C(N)O2 (stereo not given) | 34.7% (inactive) | -0.21 | 3.93
CCOC(=O)COc1ccc(Oc2nc(C)cc(OC)n2)nn1 | -1.19% (inactive) | 1.86 | 5.21
COCCOC(=O)C1=C(C)OC(N)=C(C#N)C1c1ccco1 (stereo not given) | 13.2% (inactive) | 1.7 | 3.33
CC(C)c1cc(NCCCN2CCOCC2)n2c(nc3ccccc32)c1C#N | -4.17% (inactive) | -7.5 | 5.23
Nc1nnnn1CC(=O)OCc1cccc(Br)c1 | -17.1% (inactive) | -5.1 | 1.92
Cn1c(NCC(O)c2ccccc2)nc2c1c(=O)n(Cc1ccc(Cl)c(Cl)c1)c(=O)n2C (stereo not given) | 46.1% (inactive) | 22.7 | 1.95
CC(C)CSc1nc(N2CCOCC2)c2c(c1C#N)CC(C)(C)SC2 | -12.2% (inactive) | 13.9 | 2.93
Cn1c(O)c(C=Nc2ccc(Cc3ccncc3)cc2)c(=O)n(C)c1=O | 13.2% (inactive) | -6.92 | 1.24
Cc1c(C)c2cc(Cl)c(O)c(CN3CCCC(C)C3)c2oc1=O (stereo not given) | 25.4% (inactive) | -6.25 | 3.35
CN(C)/C=C1\N=C(c2cccs2)OC1=O | 21% (inactive) | 8.97 | 2.88

Compound | growth inhibition | growth inhibition [1] [%] | condensed nuclei [%]
COc1ccc(-c2onc(C)c2-c2ccccc2)c(O)c1 | 25.2% (inactive) | -2.05 | 4.31
CCOC(=O)c1cc(CC)sc1NC(=O)C1CC1 | -8.79% (inactive) | -9.23 | 2.27
CCOC(=O)C1CCN(c2nc3ccccc3nc2C(C#N)C(=O)OC(C)COC)CC1 (stereo not given) | -2.37% (inactive) | 11.6 | 15.8
Cc1ccc(C2C(C(=O)c3cc4ccccc4o3)=C(O)C(=O)N2CCN(C)C)o1 (stereo not given) | -17.9% (inactive) | -1.01 | 2.37
Cc1cc(N2C(=O)C(=O)/C(=C(/O)c3ccccc3)C2c2cccs2)no1 (stereo not given) | -3.8% (inactive) | -3.1 | 2.92
N#CC1=C2SCC(O)(c3ccccc3)N2C(=O)CC1c1ccccc1 (stereo not given) | 90.7% (active) | 28.5 | 46
N#C/C(C(=O)NCc1ccco1)=C1/SC(Cc2ccc(F)cc2)C(=O)N1c1ccccc1 (stereo not given) | 16.5% (inactive) | -3.7 | 7.66
CC1(C)Cc2c(c(N3CCOCC3)nc3sc(C#N)c(N)c23)CS1 | 16.1% (inactive) | 12.8 | 14
COc1ccc(N2CCN(c3oc(COc4ccc(Cl)cc4)nc3C#N)CC2)cc1 | 22.4% (inactive) | 12.5 | 2.73
CCSc1nnc(NC(=O)C(CC)(C(F)(F)F)C(F)(F)F)s1 | 3.79% (inactive) | -3.56 | 3.03
COC(=O)c1n[nH]c2ccccc12 | 52.2% (inactive) | 8.18 | 5
CC(NC(=O)CSc1nnc(COc2ccccc2)o1)c1ccccc1 (stereo not given) | 2.08% (inactive) | -10.8 | 4.42
CCc1cc(=O)oc2c(CN3CCN(C)CC3)c(O)c(Cl)cc12 | 52.2% (inactive) | -8.76 | 4.11
O=C(OCCCN1CCCC1)C1(c2ccccc2)CCCC1 | 3.8% (inactive) | 4.75 | 5.7
CCCCSc1nnc(-c2ccc(NC(C)=O)cc2)n1C | 14.5% (inactive) | 6.32 | 2.33
Cc1c(OCc2ccccc2)c(=O)ccn1Cc1ccccc1 | -0.34% (inactive) | -10.9 | 1.99
O=C1NCC(COCC2CC=CCC2)O1 (stereo not given) | 12.9% (inactive) | -2.87 | 2.4
O=C(NCc1ccccn1)c1ccc(=O)oc1 | 3.8% (inactive) | -10.6 | 2.33
CN(C)C(=O)COn1c(SCC(=O)N(C)C)nc2ccccc2c1=O | 100% (active) | -74.5 | 7.94
Nc1nnc(CSCc2ccc(F)cc2)s1 | -13.9% (inactive) | -8.17 | 3.43
COc1nc(NS(=O)(=O)c2ccc(C)cc2)nc(C)c1Cl | 9.89% (inactive) | -6.08 | 2.47
CC(=Nc1ccc(C)c(C)c1)C1=C(O)CCC1=O | 6.59% (inactive) | -5.94 | 3.62
CN1CCN(CCCN2c3ccccc3Sc3ccc(Cl)cc32)CC1 | -25.4% (inactive) | -28.5 | 2.59
O=c1[nH]cnc2cc(-c3ccccc3)sc12 | 7.95% (inactive) | 3.25 | 2.77
CCN(CC)CCCn1c(C)cc2c(c1=O)C(c1ccccc1)C(C#N)=C(N)O2 (stereo not given) | 3.77% (inactive) | -0.04 | 3.21
